# Source: PubChem (National Center for Advancing Translational Sciences (NCATS))
# Most compounds without a hit are left out; they make up all but 7.9% or so of the library.
# Marburg entry inh = inhibitors of Marburg virus binding or cell entry; Marburg virus pseudotyped entry inhibition, cell reporter; Potency, µM (highest dose often 37.8 µM), usual class: inhibitors; actives 1.8% (n = 300,000); calls by dose curve; tested in HEK293 cells
# HCMV inh = inhibitors of human cytomegalovirus | HFF cells, HCMV-luciferase reporter, 72 h; stronger effect = lower value | activity change, negative = inhibition, % at 57.5 µM | actives 4.5% (n = 410,000); in the data active means activity change below about -60%; inconclusive means no clear call, values can overlap the other calls; inactive means above about -39%
#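 HFF cells seeded 16 h at 37C, treated with compounds, infected with luciferase-reporter HCMV at MOI 1 PFU/cell; luciferase read at 72 h post infection, normalized to buffer-only and Salinomycin controls.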
# HCV inh = HCV inhibition | Potency, µM (doses to about 41.8 µM), most hits filed as inhibitors | actives 3.4% (n = 340,000) | Huh7.5.1 HCVcc-Cre infection, luciferase reporter, 44 h | AID 651820; active means well fitted inhibition curve with a large enough effect; inconclusive means small, poorly fitted or top-dose-only effect, or another doubt; inactive means no such curve, though single readings can be large or run the other way
#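 Infectious HCV cell culture screen: compound-treated cells (1,000/well, pre-plated 4 h) are infected with HCVcc-Cre at roughly 0.5 moi and grown 44 h. Infection is quantified by luciferase signal after 15 min substrate incubation at room temperature.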
# Lassa entry inh = inhibitors of Lassa virus binding or cell entry. Potency, µM (top dose mostly 37.9 µM), usual class: inhibitors. actives 1.2% (n = 300,000). Lassa virus pseudotype entry inhibition, cell reporter; calls by dose curve; tested in HEK293 cells; further: nearly all actives have a fitted effect of over 50% in size
# FMDV antiviral = foot and mouth disease virus antiviral activity; FMDV antiviral cell-based qHTS; Potency, µM (series often up to 57.9 µM), most hits filed as inhibitors; actives 1.2% (n = 410,000); AID 1159524; calls by dose curve; tested in HEK293T cells; further: read-out not given here; nearly all actives have a fitted effect of over 45% in size
# Numbers stand for hits; 0 = inactive; ? = inconclusive; - = no result given; ! = repeats disagree.
SMILES,Marburg entry inh,HCMV inh,HCV inh,Lassa entry inh,FMDV antiviral
CCCOc1cccc(C2c3c(oc4ccc(F)cc4c3=O)C(=O)N2c2nc(C)c(C(C)=O)s2)c1 (centres undefined),?,0,-,0,0
Cc1cc(C)cc(N2CCn3c2nc2c3c(=O)n(C/C=C/c3ccccc3)c(=O)n2C)c1,-,?,-,0,0
CC(=O)N1CCc2c(sc(NC(=O)c3ccc(S(=O)(=O)N(C)C)cc3)c2C#N)C1,0,0,0,-,0
CCc1ccc(-n2nc(C)c3c2NC(=O)CSC3c2ccc(OC)cc2OC)cc1 (centres undefined),?,-67.4,-,0,0
COC(=O)c1c(-c2ccc(Cl)cc2)noc1N1CCN(c2ccc(F)cc2)CC1,-,0,-,0,?
CCOC(=O)c1sc(NC(C)=O)cc1C,-,0,0,-,0
Cc1cccc(N2C(=O)C3CCC(c4ccccc4)CC3C2=O)c1 (centres undefined),0,0,0,0,?
Cc1ccccc1NC(=O)Cn1c(=O)n(Cc2ccc3c(c2)OCO3)c(=O)c2ccccc21,0,-61,-,0,0
O=C(Nc1ccc2c(c1)OCCO2)c1ccc(Br)cc1,4µM,0,?,?,0
COc1ccccc1NC(=O)CN(C)S(=O)(=O)c1cc(C)ccc1OC,0,0,0,0,0
O=C(CSc1nnnn1-c1ccc(O)cc1)Nc1cccc(S(=O)(=O)N2CCCC2)c1,?,-72.7,?,?,0
N#Cc1c(N)nc2c(c1-c1cccnc1)CCCCC2,0,-62,0,?,0
N#CCCN(C(=O)COC(=O)c1cccc(S(=O)(=O)N2CCCCCC2)c1)c1ccc(F)cc1,0,0,0,?,0
CC(C)(C)c1ccc(C(=O)NCC(=O)OCc2cc(=O)n3nc(C4CC4)sc3n2)cc1,-,0,-,0,0
Cc1ccc2c(c1)c1c(c(=O)n(Cc3ccccc3)c(=O)n1CC(=O)Nc1ccccc1C)n2C,-,0,-,0,0
CC(=O)NC(c1ccccc1)c1cc(Cl)c2cccnc2c1O (centres undefined),13µM,-95,10µM,?,0
COC(=O)CN1C(=O)S/C(=C/c2ccc(N3CCCCC3)o2)C1=O,0,-103.9,?,?,0
CCOC(=O)c1c(-c2ccccc2)csc1NC(=O)c1nn(CC)cc1Br,10µM,0,?,?,-
CCc1ccc(C2C(=O)c3ccccc3C2=O)cc1,?,0,0,0,0
COc1ccccc1-c1nc(NCCN2CCOCC2)c2ccccc2n1,-,-,-,-,0
Oc1ccc(N2CCN(C(c3cccnc3)c3nnnn3Cc3ccccc3)CC2)cc1 (centres undefined),0,0,0,0,-
c1ccc(-c2csc3ncn4nnnc4c23)cc1,0,-100.3,0,0,0
Cc1ccccc1CNC(=O)CCCn1c(=O)c2cccn2c2cccnc21,-,0,-,0,0
O=C(Nc1nccs1)C1(S(=O)(=O)c2ccc(Cl)cc2)CC1,0,0,0,0,0
COc1ccc(CCC(=O)NCc2nc3cccnc3n2Cc2ccc(F)cc2)cc1,-,?,-,0,0
SMILES,Marburg entry inh,HCMV inh,HCV inh,Lassa entry inh,FMDV antiviral
Cc1ccc(-c2noc(C3CCCN(C(=O)c4c(F)cccc4F)C3)n2)cc1 (centres undefined),0,?,-,0,0
COc1ccc(NC2=C(NC(C)=O)C(=O)c3ccccc3C2=O)cc1,?,-67,?,?,0
COc1ccc(/C=N/NC(=S)Nc2cccc(C(=O)O)c2)cc1,?,0,0,?,0
O=C(CN1C(=O)c2ccccc2S1(=O)=O)c1cccc(Br)c1,?,0,0,1.3µM,10µM
O=C(CN1C(=O)c2ccccc2S1(=O)=O)c1ccc(Cl)cc1Cl,0.28µM,-91,0,0.56µM,2µM
Cc1sc2ncnc(SC(C)C(=O)N3c4ccccc4Sc4ccccc43)c2c1C (centres undefined),11.2µM,?,?,?,0
Cc1c(Cl)cccc1NC(=O)CCC(=O)N/N=C/c1ccc[nH]1,3.2µM,-100,1µM,?,0
O=C(Nc1ccc(F)cc1F)Nc1csc2ccccc12,?,0,?,?,0
Cc1ccc(-n2c(SCC(=O)NNC(=S)Nc3ccccc3)nc3ccccc3c2=O)cc1,8.91µM,?,0,0,0
Cc1cccc(N/N=C/c2ccc(O)c(O)c2O)c1,-,?,0,-,0
COc1cc(NC(=O)c2ccccn2)cc(OC)c1OC,0,0,0,?,0
O=c1cc(CN2CCN(C/C=C/c3ccccc3)CC2)c2cc(O)c(-c3ccccc3)cc2o1,0,0,?,0,0
CC(C)c1ccc(NC(=O)c2cc(S(=O)(=O)N(C)C3CCCCC3)ccc2F)cc1,-,0,-,?,?
FC(F)(F)c1cccc(NC(=S)NC2CCCC2)c1,?,-64,0,0,0
Cc1ccc(-c2c[nH]c(=S)n2-c2ccccc2)cc1,-,0,0,-,0
CCOCCCNC(=O)C(c1ccc(C)cc1)N(Cc1cccs1)C(=O)c1ccccc1O (centres undefined),?,0,0,11.2µM,0
CC1=C(C(=O)OCC(C)C)C(c2ccsc2)C2=C(CCCC2=O)N1 (centres undefined),0,-78,0,0,0
Cc1cc(C)nc(N(C#N)Cc2ccc(Cl)cc2)n1,0,-62,0,0,0
CCOc1ccc(C(NC(=O)c2ccco2)c2ccc(OC)c(OC)c2)cc1 (centres undefined),0,0,0,?,-
CN1CCc2c(sc(NC(=O)C3COc4ccccc4O3)c2C(N)=O)C1 (centres undefined),0,-63,-,?,0
CCN1C(=O)NC(c2cccs2)C(C(=O)OC)=C1C (centres undefined),0,-,-,-,-
CCCCc1c(C)nc2c(OC)cccc2c1SCC(=O)O,0,0,0,0,0
CC1CC(C)CN(CCCNC(=O)c2cc3c(s2)-c2ccccc2OC3)C1 (centres undefined),-,?,8.9µM,-,0
COc1ccccc1/C=C1\C(=O)NC(=S)N(c2ccccc2)C1=O,-,0,0,-,0
Cc1cc(NC(=O)CSc2nc(-c3ccc(Cl)cc3)cs2)no1,?,0,?,0,0
SMILES,Marburg entry inh,HCMV inh,HCV inh,Lassa entry inh,FMDV antiviral
CCOP(=O)(CCP(=O)(OCC)OCC)OCC.C[CH2][Sn]([Cl])([Cl])[CH2]C,?,-101,1.6µM,13µM,2.8µM
CC(=O)c1c(N2CCN(c3ccc(F)cc3)CC2)nc(=S)n(Cc2ccccc2)c1C,?,-68,?,0,?
Cc1ccc(C)c(SCC(=O)OC/C(O)=C(\C#N)c2nc3ccccc3[nH]2)c1,?,-102,0,0,0
CCOC(=O)N1CCN(Cc2cc(=O)oc3ccc4ccccc4c23)CC1,0,0,0,0,20µM
COc1cc(O)c2c(c1)C(=O)c1cc(C)cc(O)c1C2=O,-,-,-,-,0
COc1ccc(C(Nc2cc(C)ccn2)c2ccc3ccc(C)nc3c2O)cc1 (centres undefined),?,0,?,?,0
Cc1cc(O)c2c(c1)C(=O)C13C(=C2O)C(=O)[C@H]2[C@@H](O)[C@@H]1[C@H]1[C@H](O)[C@@H]3C(=O)C3=C(O)c4c(O)cc(C)cc4C(=O)C312 (some centres undefined),-,-,10µM,-,0
COc1ccc(/C=N/n2c(SC)nnc(C(C)(C)C)c2=O)c(OC)c1,0,0,0,6.31µM,0
CCCCN(CCCC)C1=C(C(=O)c2ccccc2)N(C)S(=O)(=O)c2ccccc21,0,0,-,0,0
Cc1nn(-c2ccccc2)c(Cl)c1/C=N/Nc1ccc(Cl)c(C(=O)O)c1,2µM,0,0,?,10µM
